We go through eight molecules from PubChem BioAssay (NCI).

The panel holds about 83,000 compounds, 20% with a hit somewhere; the sample as a whole holds those more often.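 The test compound was applied at a single concentration to cells in 96-well plates for 48 hours, and percent growth was recorded.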 Values without a mark were called inactive. Activity calls are given as the source filed them. Rule for the calls: active = growth percent below 10; inactive = the rest.

Some test systems named below: NCI-H23 lung; NCI-H226 lung; NCI-H322M lung; HOP-62 NSCLC; NCI-H460 lung; HOP-92 NSCLC; NCI-H522 lung; A549/ATCC NSCLC; 786-0 renal; COLO 205 colon; DU-145 prostate; K-562 leukemia; MALME-3M melanoma; MDA-MB-231 breast; RXF 393 renal; SF-268 CNS; SF-295 CNS; SF-539 CNS; UACC-257 melanoma; M14 melanoma.
Holding throughout (assay): NCI-60 one-dose screen, 48 h (100 = growth as untreated, 0 = no growth, -100 = all killed)
Conditions in all cases: 10 µM unless noted

With `CCCCN(CCCC)CCc1c(C)cc(C)c(CCN(CCCC)CCCC)c1O`, the growth in the assay on NCI-H23 lung is 4.18% (active); in the assay on NCI-H226 lung it was 26.8%; in the assay with NCI-H322M lung, 35.5%; in the assay on HOP-62 NSCLC it was 62.4%; in the assay with NCI-H460 lung, 7.59% (active); in the assay with HOP-92 NSCLC, -11.3% (active). Also, the growth in the assay with NCI-H522 lung was -6.82% (active); in the assay on A549/ATCC NSCLC, 41.5%; in the assay with 786-0 renal, 41.1%; with COLO 205 colon it was 20%; with DU-145 prostate, 52.9%; in the assay with K-562 leukemia, 21.2%. Also, the growth was -15.9% (active) with MALME-3M melanoma; 48.3% in the assay on MDA-MB-231 breast; 40.1% in the assay on RXF 393 renal; 49.5% in the assay on SF-268 CNS; 31.3% with SF-295 CNS; 67.6% with SF-539 CNS. Also, the growth is 7.47% (active) in the assay with UACC-257 melanoma and 38.8% with M14 melanoma.

As to `COc1cccc(NC(=O)c2cccc(-c3cc(=O)c4c(OC)c(OC)c(OC)cc4o3)c2)c1`, the growth in the assay with NCI-H23 lung was 63.1%; in the assay on NCI-H226 lung, 63.3%; in the assay on NCI-H322M lung it was 80.1%; in the assay on HOP-62 NSCLC, 59.5%; in the assay with NCI-H460 lung, 60.1%; with HOP-92 NSCLC it was 41.9%. In addition, the growth in the assay with NCI-H522 lung was 46.6%; in the assay with A549/ATCC NSCLC, 62.8%; with 786-0 renal, 68.9%; in the assay on COLO 205 colon it was 68.3%; in the assay with DU-145 prostate it was 71.8%; with K-562 leukemia, 40.3%. The growth is 84.8% in the assay with MALME-3M melanoma; 59.6% in the assay on MDA-MB-231 breast; 47.9% with RXF 393 renal; 63.1% in the assay with SF-268 CNS; 70.8% in the assay on SF-295 CNS; 77.5% in the assay on SF-539 CNS. Besides, the growth in the assay with UACC-257 melanoma is 92.4%; with M14 melanoma, 73.5%.

For `FCc1nc2nc(Cl)c(Cl)nc2[nH]1`, the growth with NCI-H23 lung is 99.3%; with NCI-H226 lung, 104%; with NCI-H322M lung, 113%; in the assay with HOP-62 NSCLC, 94.8%; in the assay with NCI-H460 lung it was 108%; in the assay with HOP-92 NSCLC it was 81.2%. For the same molecule, the growth was 95.9% in the assay on NCI-H522 lung; 98.9% with A549/ATCC NSCLC; 103% in the assay on 786-0 renal; 109% in the assay with COLO 205 colon; 104% in the assay on DU-145 prostate; 93% in the assay on K-562 leukemia. Besides, the growth in the assay with MALME-3M melanoma is 97.3%; in the assay on MDA-MB-231 breast, 128%; with RXF 393 renal it was 105%; with SF-268 CNS, 94.9%; with SF-295 CNS, 93.7%; in the assay on SF-539 CNS, 100%. Moreover, the growth in the assay on UACC-257 melanoma is 99.2%; in the assay with M14 melanoma it was 107%.

Take `COC(=O)C1=C(C(=O)ONCCN(C)C)C2C=CC1(C(Cc1ccccc1)Nc1ccc(F)cc1)O2` (stereo not given): the growth is 91.6% in the assay with NCI-H23 lung; 108% with NCI-H226 lung; 92.8% with NCI-H322M lung; 101% in the assay on HOP-62 NSCLC; 113% in the assay on NCI-H460 lung; 89.7% in the assay on HOP-92 NSCLC. Besides, the growth in the assay with NCI-H522 lung is 19.2%; in the assay on A549/ATCC NSCLC, 98.1%; with 786-0 renal, 106%; in the assay with COLO 205 colon, -14.7% (active); in the assay on DU-145 prostate, 95.6%; in the assay with K-562 leukemia, 10.5%. The growth in the assay on MALME-3M melanoma is -9.2% (active); with MDA-MB-231 breast it was 108%; in the assay on RXF 393 renal, 111%; in the assay on SF-268 CNS, 91.7%; in the assay with SF-295 CNS, 113%; in the assay with SF-539 CNS it was 97.3%. The growth with UACC-257 melanoma was 104%; in the assay on M14 melanoma, 101%.

Take `COc1ccc(/C(C)=N/NC(=O)CSc2nc3ccccc3c(=O)n2Cc2ccc(S(N)(=O)=O)cc2)c(OC)c1`: the growth was 101% in the assay with NCI-H23 lung; 93.9% with NCI-H226 lung; 94.8% in the assay with NCI-H322M lung; 100% in the assay with HOP-62 NSCLC; 102% in the assay with NCI-H460 lung; 112% in the assay with HOP-92 NSCLC. Further, the growth in the assay with NCI-H522 lung was 96%; in the assay with A549/ATCC NSCLC it was 102%; in the assay on 786-0 renal, 105%; in the assay on COLO 205 colon it was 118%; in the assay on DU-145 prostate, 108%; in the assay on K-562 leukemia it was 94.9%. Also, the growth was 102% in the assay on MALME-3M melanoma; 96.2% in the assay on MDA-MB-231 breast; 102% in the assay on RXF 393 renal; 91.8% in the assay on SF-268 CNS; 98.7% in the assay on SF-295 CNS; 100% in the assay on SF-539 CNS. In addition, the growth in the assay on UACC-257 melanoma was 107%; with M14 melanoma it was 104%.

As to `Nc1c(Cl)cc([N+](=O)[O-])cc1Br`, the growth was 93% in the assay on NCI-H23 lung; 93.7% in the assay with NCI-H226 lung; 103% in the assay with NCI-H322M lung; 109% in the assay on HOP-62 NSCLC; 114% in the assay with NCI-H460 lung; 74.8% in the assay on HOP-92 NSCLC. Also, the growth in the assay with NCI-H522 lung was 88.1%; with A549/ATCC NSCLC, 99.6%; with 786-0 renal, 87.8%; in the assay on COLO 205 colon it was 118%; in the assay on DU-145 prostate, 105%; with K-562 leukemia, 99.1%. The growth in the assay with MALME-3M melanoma was 107%; with MDA-MB-231 breast, 101%; in the assay on RXF 393 renal it was 98.2%; in the assay on SF-268 CNS, 97.1%; in the assay on SF-295 CNS it was 74%; with SF-539 CNS, 114%. Moreover, the results for the growth with UACC-257 melanoma and with M14 melanoma were 91.3% and 114%, respectively.

With `C=C1C(=O)O[C@H]2[C@H]1CC/C(COC(=O)/C=C/c1c[nH]c3ccccc13)=C\CC[C@@]1(C)O[C@@H]21`, the growth in the assay with NCI-H23 lung is -53% (active); with NCI-H226 lung, -71.4% (active); in the assay with NCI-H322M lung it was -48.2% (active); in the assay on HOP-62 NSCLC, -73.5% (active); in the assay with NCI-H460 lung it was -70.8% (active); with HOP-92 NSCLC, -91.4% (active). Further, the growth in the assay with NCI-H522 lung is -63.1% (active); in the assay with A549/ATCC NSCLC, -78.7% (active); in the assay with 786-0 renal it was -90.4% (active); with COLO 205 colon it was -68.8% (active); in the assay with DU-145 prostate, -73.5% (active); in the assay on K-562 leukemia, -3.41% (active). Further, the growth was -83.5% (active) with MALME-3M melanoma; -78.4% (active) in the assay on MDA-MB-231 breast; -94.3% (active) in the assay with RXF 393 renal; -72.8% (active) in the assay on SF-268 CNS; 21.8% in the assay with SF-295 CNS; -95.5% (active) in the assay with SF-539 CNS. Moreover, the growth is -90.4% (active) with UACC-257 melanoma and -76.9% (active) with M14 melanoma.

As for `CC(=O)O[C@]1(C(C)=O)CC[C@H]2[C@@H]3C=C(Cl)C4=CC(=O)CC[C@]4(C)[C@H]3CC[C@@]21C`, the growth is 114% with NCI-H23 lung; 94.4% with NCI-H226 lung; 106% in the assay with NCI-H322M lung; 106% in the assay on HOP-62 NSCLC; 105% in the assay on NCI-H460 lung; 96.7% in the assay with HOP-92 NSCLC. In addition, the growth in the assay on NCI-H522 lung is 72.2%; in the assay on A549/ATCC NSCLC, 91.5%; in the assay with 786-0 renal, 99.4%; in the assay with COLO 205 colon, 133%; in the assay on DU-145 prostate it was 122%; in the assay with K-562 leukemia, 96.7%. The growth in the assay on MALME-3M melanoma was 125%; in the assay with MDA-MB-231 breast, 88.1%; in the assay on RXF 393 renal it was 109%; with SF-268 CNS it was 111%; in the assay with SF-295 CNS it was 113%; with SF-539 CNS, 102%. For the same molecule, the growth was 97.2% in the assay with UACC-257 melanoma and 103% in the assay on M14 melanoma.
